Measurements from the supplement of paper PMC6522484.
± gives the standard deviation of the averaged measurements.

Each compound was assayed on HCT116 (assay: TCF/Wnt firefly luciferase reporter signal relative to plate median (fraction of plate median); higher = higher Wnt reporter signal). Conditions: 10 µM; treatment time 24 h; reporter: TCF4/Wnt.
In short: (§1)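 Colorectal cancer cells expressing a stably transduced lentiviral TCF/Wnt firefly luciferase reporter were treated in 384-well plates with kinase inhibitor library compounds at a final 10 µM for 24 h. Firefly luciferase or CellTiterGlo luminescence was then read on parallel plates. Well signals were normalised to the plate median (webcellHTS2, additive, no log transformation) and averaged over two independent replicates.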
For `CN[C@@H]1C[C@H]2O[C@@](C)([C@@H]1OC)n1c3ccccc3c3c4c(c5c6ccccc6n2c5c31)C(=O)NC4` [Staurosporine], the “TCF/Wnt firefly luciferase reporter signal” value was 0.103 ± 0.0065. In the case of `Cc1ccccc1-n1c(Cn2ncc3c(N)ncnc32)nc2cccc(C)c2c1=O`, the “TCF/Wnt firefly luciferase reporter signal” value is reported as 0.604 ± 0.42. For `O=c1[nH]c2ccc(Cl)cc2c(N[C@@H]2CN3CCC2CC3)c1-c1nc2ccccc2[nH]1`, the “TCF/Wnt firefly luciferase reporter signal” value was 0.439 ± 0.17. With `Cc1ccccc1-n1c(Cn2cnc3c(N)ncnc32)nc2cccc(C)c2c1=O` the “TCF/Wnt firefly luciferase reporter signal” value was 1.18 ± 0.057. In the case of `COC[C@H]1OC(=O)c2coc3c2[C@@]1(C)C1=C(C3=O)[C@@H]2CCC(=O)[C@@]2(C)C[C@H]1OC(C)=O` [Wortmannin], the “TCF/Wnt firefly luciferase reporter signal” value is reported as 0.699 ± 0.021. In the case of `CC(C)(C)c1cc(C=C(C#N)C#N)cc(Br)c1O`, the “TCF/Wnt firefly luciferase reporter signal” value is reported as 1.38 ± 0.25. With `CCN1CCN(C(=O)Cc2ccc(Nc3ncc(F)c(Nc4ccc(C(=O)Nc5ccccc5Cl)cc4)n3)cc2)CC1` [Aurora A Inhibitor I] the “TCF/Wnt firefly luciferase reporter signal” value was 1.21 ± 0.071. In the case of `Cn1cc(C2=C(c3cn(C4CCN(Cc5ccccn5)CC4)c4ccccc34)C(=O)NC2=O)c2ccccc21`, the “TCF/Wnt firefly luciferase reporter signal” value is reported as 2.9 ± 0.54.

What follows are compounds tested on SW480 in the same assay as above. Conditions: 10 µM; treatment time 24 h; reporter: 7TFP.
In short: as §1
For `CN[C@@H]1C[C@H]2O[C@@](C)([C@@H]1OC)n1c3ccccc3c3c4c(c5c6ccccc6n2c5c31)C(=O)NC4` [Staurosporine], the “TCF/Wnt firefly luciferase reporter signal” value was 0.346 ± 0.19. In the case of `Cc1ccccc1-n1c(Cn2ncc3c(N)ncnc32)nc2cccc(C)c2c1=O`, the “TCF/Wnt firefly luciferase reporter signal” value is reported as 0.879 ± 0.2. `O=c1[nH]c2ccc(Cl)cc2c(N[C@@H]2CN3CCC2CC3)c1-c1nc2ccccc2[nH]1` was tested, and the “TCF/Wnt firefly luciferase reporter signal” value was 1.8 ± 0.099. In the case of `Cc1ccccc1-n1c(Cn2cnc3c(N)ncnc32)nc2cccc(C)c2c1=O`, the “TCF/Wnt firefly luciferase reporter signal” value is reported as 0.9485 ± 0.005. `COC[C@H]1OC(=O)c2coc3c2[C@@]1(C)C1=C(C3=O)[C@@H]2CCC(=O)[C@@]2(C)C[C@H]1OC(C)=O` [Wortmannin] was tested, and the “TCF/Wnt firefly luciferase reporter signal” value was 0.856 ± 0.54. In the case of `CC(C)(C)c1cc(C=C(C#N)C#N)cc(Br)c1O`, the “TCF/Wnt firefly luciferase reporter signal” value is reported as 1.3 ± 0.11. In the case of `CCN1CCN(C(=O)Cc2ccc(Nc3ncc(F)c(Nc4ccc(C(=O)Nc5ccccc5Cl)cc4)n3)cc2)CC1` [Aurora A Inhibitor I], the “TCF/Wnt firefly luciferase reporter signal” value is reported as 1.02 ± 0.035. `Cn1cc(C2=C(c3cn(C4CCN(Cc5ccccn5)CC4)c4ccccc34)C(=O)NC2=O)c2ccccc21` was tested, and the “TCF/Wnt firefly luciferase reporter signal” value was 1.45 ± 0.17.
